The values that follow come from ChEMBL document CHEMBL4513216, “Probing the Open Global Health Chemical Diversity Library for Multistage-Active Starting Points for Next-Generation Antimalarials” (ACS Infect Dis, 2020).

Structures are written as SMILES. Among all 69,000 compounds or so, about 8,600 (12%) showed an effect of 50% or more. The full list was thinned out, with strong results kept by preference.

The test system of the experiment is Plasmodium berghei. The experiment can be described thus: Screen against P. berghei liver stage (PbLuc), transformed with Luciferase, at 10uM. The format is functional, HepG2. As to conditions: tested at 10 uM.
Consider `N#Cc1c(F)cccc1N1CCN(C(=O)Nc2nncs2)CC1`, for which the INHIBITION came to -7.53%. For `CC(NC(=O)CSCC#N)c1cccc(Cl)c1` (stereo unspecified) the value was -29.7%; for `CO[C@H]1CCN(C(=O)c2ccc3[nH]nnc3c2)C[C@@]12CCCO2`, 5.34%. In the case of `CN(C)Cc1noc2c1CN(Cc1ccsc1)CC2`, the INHIBITION is recorded as 15.7%. Turning to `CN1CCN(C(=O)CCn2c(C(F)(F)F)cc3cccnc32)CC1`, the INHIBITION stood at -15.3%.

On to `CC(C)c1nnc(NC(=O)Cc2ccc(F)cc2)[nH]1`, for which the INHIBITION was determined as 51.1%.

Take `COc1cccc(C2SCC(=O)Nc3ccsc32)c1` (stereo unspecified): the INHIBITION is 3.68%. `O=C(c1ccoc1)N1CCCC2(CCC(=O)N2Cc2ccncc2)C1` (stereo unspecified): the INHIBITION is 51.2%. For the compound `Cc1ccc(N2C[C@H]3CCC[C@@]3(COc3cccnc3)C2)nn1`, the INHIBITION was -44.2%.

With `COC(=O)CC(c1ccc(OC)c(O)c1)c1oc(C)cc(=O)c1O` (stereo unspecified), the INHIBITION turned out to be 3.31%. For the compound `CCNC(=O)C1CCN(c2cc(-c3ccccc3)nc3ccnn23)C1` (stereo unspecified), the INHIBITION was determined as 33%. Consider `Cc1nc2ccccn2c1CC(=O)N[C@@H]1CC[C@@H](N2CCOCC2)[C@@H]1O`, for which the INHIBITION came to 52%. Take `O=C(c1cccnc1Oc1ccc(Cl)cc1)N1CC[C@@H](O)C1`: the INHIBITION worked out at 11.5%. Turning to `CCN1CC2(CC1=O)CN(C(=O)c1ccsc1)CCN(C(=O)N(C)C)C2` (stereo unspecified), the INHIBITION was determined as 56.1%. As for `NC(=O)NC(=O)CCSCc1coc(-c2cccc(Cl)c2)n1`, the INHIBITION is 5.91%.

Turning to `CN1[C@@H](C(=O)NCC2CC2)C[C@H]2CN(Cc3ccsc3)C[C@H]21`, the INHIBITION is -14.7%.

Consider `COCCC(=O)Nc1ccnn1-c1ccccc1`, for which the INHIBITION is 67.1%. Regarding `c1cncc(COCc2nnc3n2CCN(CC2CC2)C3)c1`, the INHIBITION amounted to -15.7%. On to `Cc1nc(C)n(CC2CCCN2CCOc2ccc(F)cc2)n1` (stereo unspecified), for which the INHIBITION was determined as -32%. For `COc1ccc(CNC2CCc3ncnn3C2)cc1OCCCC#N` (stereo unspecified) the value was 28.7%.

In the case of `Cc1ccsc1CN(C)C(=O)c1cc2c([nH]c1=O)CCCC2=O`, the INHIBITION is -1.95%. For `Cn1ncc(C2CC(=O)NCc3nc4ccccn4c32)c1C1CC1` (stereo unspecified) the value was 17.6%.

On to `Cc1nnc(NCCn2nc(C)c(Cl)c2C)o1`, for which the INHIBITION is 26.8%.

As for `CN1CCN(c2ccccc2NC(=O)NCCc2ccc(O)cc2)CC1`, the INHIBITION is listed as 35.1%. `O=C(CCc1ccccn1)N1CCCN(C(=O)CC2CCCC2)CC1`: the INHIBITION is 21.5%. In the case of `O=C(CCCN1CCCCC1)NC(C(=O)O)c1cccc(F)c1` (stereo unspecified), the INHIBITION is given as -20%. The result for `Cc1ncc(CN2CCCC(c3nc4ccccc4n3C(C)C)C2)s1` (stereo unspecified) reads -21.4%; that for `CCCc1cncnc1N1CCC(NCc2cc3ccccc3[nH]2)CC1`, 88.2%. On to `CCc1nnc2n1CCN(C(=O)C(C)Oc1ccc(C#N)cc1)C2` (stereo unspecified), for which the INHIBITION came out at -48.3%.

As for `CSCc1cccc(S(=O)(=O)NCCO)c1`, the INHIBITION is 0.266%. With `Cc1nn(C)c(C)c1CC(=O)N1CCC(Nc2cccnn2)CC1`, the INHIBITION was found to be 53.5%.
